# Reference: PubChem BioAssay (Tox21)
# “And” between values parts separate entries of the source, which are not always exact repeats. Equal values may be shown once. Inconclusive results are not listed. A call without a number means that no potency is given here. The source made the active and inactive calls. Unless noted, calls follow the shape of the full dose curve.
# Experiments:
# [1] = Nuclear factor erythroid 2-related factor 2/antioxidant responsive element (Nrf2/ARE) small molecule agonists: luciferase reporter gene qHTS assay in human keratinocytes (AID 1919969); also: nearly all actives have a fitted effect of over 35% in size
# [2] = target: Gonadotropin-releasing hormone receptor (Homo sapiens) (UniProt P30968); assay: Human gonadotropin-releasing hormone receptor (GnRHR) small molecule agonists, calcium flux assay in GnRHR-HEK293 cells (AID 1920063); also: nearly all actives have a fitted effect of over 35% in size
# Chain of Gonadotropin-releasing hormone receptor (Homo sapiens) (P30968 whole entry, looked up): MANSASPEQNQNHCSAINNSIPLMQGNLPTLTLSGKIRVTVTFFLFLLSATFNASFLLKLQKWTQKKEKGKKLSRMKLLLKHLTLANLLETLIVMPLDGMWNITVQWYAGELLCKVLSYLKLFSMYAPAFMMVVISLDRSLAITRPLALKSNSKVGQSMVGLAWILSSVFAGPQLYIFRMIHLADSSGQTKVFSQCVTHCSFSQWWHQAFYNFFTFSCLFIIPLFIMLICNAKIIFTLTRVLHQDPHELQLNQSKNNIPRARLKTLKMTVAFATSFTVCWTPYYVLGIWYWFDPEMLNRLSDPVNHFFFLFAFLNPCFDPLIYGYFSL
# In short: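 Agonist mode: compounds at 15 concentrations, in triplicate, went onto calcium dye-loaded GnRHR-HEK293 cells. Intracellular calcium was then followed as 480/540 nm fluorescence at 1 s intervals over 3 min.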
# [3] = target: KiSS-1 receptor (Homo sapiens) (UniProt Q969F8); assay: Human kisspeptin (KISS1R) small molecule agonists, calcium flux assay in KISS1R-HEK293 cells (AID 1920064; active = well fitted activation curve with a large enough effect in the repeat runs)
# Chain of KiSS-1 receptor (Homo sapiens) (Q969F8 whole entry, looked up): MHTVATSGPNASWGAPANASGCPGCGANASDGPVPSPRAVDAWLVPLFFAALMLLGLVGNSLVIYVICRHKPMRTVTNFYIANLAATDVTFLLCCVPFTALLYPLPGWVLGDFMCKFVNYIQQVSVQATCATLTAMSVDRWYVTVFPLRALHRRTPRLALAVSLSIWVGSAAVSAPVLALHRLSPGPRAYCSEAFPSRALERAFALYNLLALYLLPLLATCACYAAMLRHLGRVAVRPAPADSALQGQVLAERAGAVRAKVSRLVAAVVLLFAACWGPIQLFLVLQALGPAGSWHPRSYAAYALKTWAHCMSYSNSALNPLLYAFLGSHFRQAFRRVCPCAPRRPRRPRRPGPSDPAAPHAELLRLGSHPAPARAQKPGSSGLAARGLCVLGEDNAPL
# In short: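 Agonist mode: intracellular calcium rise tracked at 1 s intervals over 3 min (480/540 nm) immediately after compound addition to dye-loaded KISS1R-HEK293 stable cells. Each compound tested at 15 concentrations in triplicate.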
# [4] = G protein-coupled receptor (GPCR) small molecule agonists, calcium flux assay: HEK293 wild type cell line counter screen (AID 1920065)
# In short: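 Calcium flux counter screen: compound added in agonist mode at 15 concentrations in triplicate to dye-loaded parental HEK293 cells. Fluorescence (480/540) read kinetically for 3 min; ATP served as positive control.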
# [5] = p53 small molecule agonists, cell-based qHTS assay with human liver microsomes (AID 1963577)
# In short: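 Fluorescence of the beta-lactamase reporter in p53RE-bla cells, detected with LiveBLAzer substrate (2 h, room temperature, dark), served as the read-out after 16 h compound exposure at 37 C with human liver microsomes and NADPH, each 0.5 mg/mL final.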
# [6] = p53 small molecule agonists, cell-based qHTS assay with rat liver microsomes (AID 1963578)
# In short: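 Cells carrying a p53 response element–beta-lactamase reporter were plated and rested 5 h, then dosed with compound in DMSO plus rat liver microsomes and NADPH, each at 0.5 mg/mL final. After 16 h at 37 C, LiveBLAzer substrate was added for 2 h.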
# [7] = p53 small molecule agonists, cell-based qHTS assay with human liver microsomes: qHTS cell viability counter screen (AID 1963579); also: nearly all actives have a fitted effect of over 45% in size
# In short: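 Cytotoxicity counter screen: p53RE-bla, 4,000 cells/well; 5 h settle, 37 C/5% CO2; cpd + HLM 0.5 mg/mL + NADPH 0.5 mg/mL (final); 16 h, 37 C; CellTiter-Glo, 30 min RT, luminescence.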
# [8] = p53 small molecule agonists, cell-based qHTS assay with rat liver microsomes: qHTS cell viability counter screen (AID 1963580); also: nearly all actives have a fitted effect of over 45% in size
# In short: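 After the beta-lactamase ratio was read, CellTiter-Glo was added to the same wells and luminescence measured at 30 min; cells had been treated 16 h at 37 C with compounds, rat liver microsomes and NADPH (0.5 mg/mL final each).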
# [9] = p53 small molecule agonists, cell-based qHTS assay: qHTS cell viability counter screen (AID 1963581); also: nearly all actives have a fitted effect of over 45% in size
# In short: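 Counter screen read by CellTiter-Glo luminescence (ATP content, 30 min at room temperature), run in the same wells as the beta-lactamase reporter read. HCT-116 p53RE-bla cells saw compounds for 16 h at 37 C.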
# [10] = p53 small molecule agonists, cell-based qHTS assay (AID 1963582; active = well fitted activation curve with a large enough effect in the signal ratio in the repeat runs, not every such curve was filed as active; the % refers to the signal ratio)
# In short: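 Read-out is beta-lactamase FRET fluorescence after 2 h at room temperature with LiveBLAzer B/G substrate. p53 response element-bla cells were treated 16 h at 37 C with compounds in DMSO, added 5 h after seeding.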
# [11] = target: 5-hydroxytryptamine receptor 2A (Homo sapiens) (UniProt P28223); assay: 5-hydroxytryptamine receptor 2A (HTR2A) small molecule antagonists, cell-based qHTS assay (AID 1963586); also: nearly all actives have a fitted effect of over 45% in size; also: potency is read from the fitted curve at half-maximal effect
# Chain of 5-hydroxytryptamine receptor 2A (Homo sapiens) (P28223 whole entry, looked up): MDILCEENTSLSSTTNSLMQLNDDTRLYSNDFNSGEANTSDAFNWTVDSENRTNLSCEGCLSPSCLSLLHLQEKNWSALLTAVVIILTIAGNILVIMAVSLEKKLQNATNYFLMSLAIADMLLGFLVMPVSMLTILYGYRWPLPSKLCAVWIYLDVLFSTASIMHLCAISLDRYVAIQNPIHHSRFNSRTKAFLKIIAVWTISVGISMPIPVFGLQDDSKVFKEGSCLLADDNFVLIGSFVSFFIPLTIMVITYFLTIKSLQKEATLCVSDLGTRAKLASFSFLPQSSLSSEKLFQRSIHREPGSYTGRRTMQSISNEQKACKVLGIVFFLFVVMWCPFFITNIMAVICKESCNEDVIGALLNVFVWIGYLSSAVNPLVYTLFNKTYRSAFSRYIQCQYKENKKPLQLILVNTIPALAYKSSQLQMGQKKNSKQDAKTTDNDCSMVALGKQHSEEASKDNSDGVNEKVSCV
# In short: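 CHO cells stably expressing human HTR2A were plated for 18 h at 37 C, then loaded with calcium dye for 1 h. Compounds were preincubated 5 min at room temperature before DOI (4 nM solution) was added. Kinetic fluorescence was read for 3 min.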
# [12] = target: 5-hydroxytryptamine receptor 2A (Homo sapiens) (UniProt P28223); assay: 5-hydroxytryptamine receptor 2A (HTR2A) small molecule agonists, cell-based qHTS assay (AID 1963587); also: nearly all actives have a fitted effect of over 30% in size
# In short: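 CHO cells stably expressing human HTR2A, plated 18 h, loaded with calcium dye 1 h at 37 C. Agonist mode: compounds added and intracellular calcium fluorescence recorded kinetically for 2 min at 1 sec intervals.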
# [13] = target: Muscarinic acetylcholine receptor M1 (Homo sapiens) (UniProt P11229); assay: Cholinergic receptor muscarinic 1 (CHRM1) small molecule agonists, cell-based qHTS assay (AID 1963589); also: nearly all actives have a fitted effect of over 35% in size
# Chain of Muscarinic acetylcholine receptor M1 (Homo sapiens) (P11229 whole entry, looked up): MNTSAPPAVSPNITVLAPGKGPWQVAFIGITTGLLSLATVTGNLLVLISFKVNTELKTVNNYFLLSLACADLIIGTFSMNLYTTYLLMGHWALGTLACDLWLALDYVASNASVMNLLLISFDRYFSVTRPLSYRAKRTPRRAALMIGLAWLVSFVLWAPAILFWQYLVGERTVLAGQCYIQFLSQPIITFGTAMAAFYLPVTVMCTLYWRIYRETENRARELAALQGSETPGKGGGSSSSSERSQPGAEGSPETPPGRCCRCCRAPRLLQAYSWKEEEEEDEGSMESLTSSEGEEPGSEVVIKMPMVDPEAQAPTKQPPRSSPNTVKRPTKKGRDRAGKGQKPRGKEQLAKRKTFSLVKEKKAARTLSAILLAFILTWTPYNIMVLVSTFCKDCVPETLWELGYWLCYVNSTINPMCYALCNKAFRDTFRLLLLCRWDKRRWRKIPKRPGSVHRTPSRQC
# In short: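 Agonist-mode calcium-flux screen: compounds at 15 concentrations, three independent runs, were pin-transferred onto dye-loaded human CHRM1-CHO cells. Fluorescence was then recorded kinetically every second over minutes.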
# [14] = cAMP Responsive Elements (CRE) small molecule agonists, cell-based qHTS assay (AID 1963590)
# In short: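 Agonist mode: compound added to CRE-bla HEK 293T cells (2,000/well, 18 h after plating) for 3 h at 37 C/5% CO2. Reporter activity detected via FRET beta-lactamase substrate, 2 h room-temperature loading.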
# [15] = cAMP Responsive Elements (CRE) small molecule antagonists, cell-based qHTS assay (AID 1963591; active = well fitted inhibition curve with a large enough effect in the signal ratio in the repeat runs, not every such curve was filed as active; the % refers to the signal ratio)
# In short: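 Antagonist mode: compounds are added alongside the adenylyl cyclase activator NKH477 (0.25 uM final) to CRE-bla HEK293T cells for 3 h. LiveBLAzer FRET substrate, 2 h at room temperature, reports bla expression.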
# [16] = target: Beta-2 adrenergic receptor (Homo sapiens) (UniProt P07550); assay: Adrenergic beta2 receptor (ADRB2) small molecule antagonists, cell-based qHTS assay (AID 1963592); also: series mostly up to about 92 µM; nearly all actives have a fitted effect of over 50% in size
# Chain of Beta-2 adrenergic receptor (Homo sapiens) (P07550 whole entry, looked up): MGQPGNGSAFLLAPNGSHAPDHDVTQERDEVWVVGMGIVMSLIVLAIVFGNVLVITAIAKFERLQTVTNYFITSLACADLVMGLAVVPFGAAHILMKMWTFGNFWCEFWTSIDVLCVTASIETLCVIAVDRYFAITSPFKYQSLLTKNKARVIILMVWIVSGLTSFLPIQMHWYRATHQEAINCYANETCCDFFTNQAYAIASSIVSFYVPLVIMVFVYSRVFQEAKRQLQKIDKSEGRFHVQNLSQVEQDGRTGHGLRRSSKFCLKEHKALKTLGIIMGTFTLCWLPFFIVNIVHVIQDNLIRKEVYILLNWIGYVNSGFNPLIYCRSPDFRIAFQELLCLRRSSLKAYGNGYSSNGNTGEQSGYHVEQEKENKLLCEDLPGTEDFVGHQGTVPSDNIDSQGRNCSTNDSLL
# In short: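 Assay format: CHO-ADRB2 cells, 18-20hr seeding at 37C/5% CO2, then compound plus 1nM isoproterenol agonist mix for 0.5hr RT. Homogeneous time-resolved fluorescence cAMP detection after 1hr, expressed as 665/615 nm ratio.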
# [17] = target: D(2) dopamine receptor (Homo sapiens) (UniProt P14416); assay: Dopamine D2 receptor (DRD2) small molecule agonists, cell-based qHTS assay (AID 1963594); also: nearly all actives have a fitted effect of over 35% in size
# Chain of D(2) dopamine receptor (Homo sapiens) (P14416 whole entry, looked up): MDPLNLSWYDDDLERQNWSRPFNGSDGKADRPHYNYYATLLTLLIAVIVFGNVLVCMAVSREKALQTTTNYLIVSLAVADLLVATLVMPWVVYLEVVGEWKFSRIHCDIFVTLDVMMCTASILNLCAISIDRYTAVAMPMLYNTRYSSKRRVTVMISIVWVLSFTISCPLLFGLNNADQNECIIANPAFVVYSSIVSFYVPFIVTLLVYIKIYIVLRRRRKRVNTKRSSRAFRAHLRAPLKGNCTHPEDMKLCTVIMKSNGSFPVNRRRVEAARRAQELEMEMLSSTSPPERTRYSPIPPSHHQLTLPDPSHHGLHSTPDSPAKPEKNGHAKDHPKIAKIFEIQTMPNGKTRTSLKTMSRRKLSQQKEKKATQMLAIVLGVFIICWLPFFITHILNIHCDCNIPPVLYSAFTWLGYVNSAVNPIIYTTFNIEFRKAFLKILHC
# In short: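 HEK293 cells stably expressing human DRD2, pre-treated with PDE inhibitor Ro20-1724 (0.1 mM final) and compound 10 min at room temperature, then stimulated with NKH477 (200nM […]) for 30 min. cAMP read by HTRF (665/620 nm).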
# [18] = target: D(2) dopamine receptor (Homo sapiens) (UniProt P14416); assay: Dopamine D2 receptor (DRD2) small molecule antagonists, cell-based qHTS assay (AID 1963595; active = well fitted inhibition curve with a large enough effect in the signal ratio in the repeat runs, with a control signal flat; the % refers to the signal ratio)
# In short: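 HTRF cAMP read-out at 665 and 620 nm emission (340 nm excitation). Antagonist mode: compounds were tested against 12 nM quinpirole in DRD2-HEK293 cells, with 200 nM NKH477 raising cAMP and 0.1 mM Ro20-1724 blocking its breakdown.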
# [19] = target: Muscarinic acetylcholine receptor M1 (Homo sapiens) (UniProt P11229); assay: Cholinergic receptor muscarinic 1 (CHRM1) small molecule antagonists, cell-based qHTS assay (AID 1963588); also: nearly all actives have a fitted effect of over 40% in size; also: potency is read from the fitted curve at half-maximal effect
# In short: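 Compounds were tested at 15 concentrations in three independent runs. Dye-loaded CHRM1-CHO cells were exposed 5 min at room temperature before stimulation by acetylcholine added at 50nM. Intracellular calcium was read kinetically on FDSS for 3 min.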
# [20] = target: Beta-2 adrenergic receptor (Homo sapiens) (UniProt P07550); assay: Adrenergic beta2 receptor (ADRB2) small molecule agonists, cell-based qHTS assay (AID 1963593);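 also: CHO cells stably overexpressing human ADRB2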
# In short: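 CHO cells stably over-expressing ADRB2 were plated overnight at 37C, then dosed with compounds plus a stimulation mix containing 100uM IBMX and 25uM Ro-20-1724 for 0.5hr at room temperature. cAMP was measured by HTRF competition, 1hr.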
SMILES,Potency [1],Potency [2],Potency [3],Potency [4],Potency [5],Potency [6],Potency [7],Potency [8],Potency [9],Potency [10],Potency [11],Potency [12],Potency [13],Potency [14],Potency [15],Potency [16],Potency [17],Potency [18],Potency [19],Potency [20]
COc1ccc2cc1Oc1cc3c(cc1OC)CC[N+](C)(C)[C@H]3Cc1ccc(cc1)Oc1c(OC)c(OC)cc3c1[C@@H](C2)[N+](C)(C)CC3,inactive,inactive,inactive,inactive,inactive,inactive,inactive,inactive,inactive,inactive,inactive,inactive,inactive,inactive,inactive,inactive,inactive,inactive,–,–
O=C1OC[C@H](Cc2cccc(O)c2)[C@H]1Cc1cccc(O)c1,inactive,inactive,inactive,inactive,inactive,inactive,inactive,inactive,inactive,inactive,inactive,inactive,inactive,inactive,inactive,inactive,inactive,inactive,inactive,inactive
c1c[nH]cn1,inactive,inactive,inactive,inactive,inactive,inactive,inactive,inactive,inactive,inactive,inactive,inactive,inactive,inactive,inactive,inactive,inactive,inactive,inactive,–
CC1(C)O[C@H]2CC(=O)OC[C@]23[C@H]2CC[C@@]4(C)[C@H](c5ccoc5)OC(=O)[C@H]5O[C@]54[C@]2(C)C(=O)C[C@@H]13,inactive,inactive,inactive,inactive,inactive,inactive,inactive,inactive,inactive,inactive,inactive,inactive,inactive,inactive,inactive,inactive,inactive,inactive,–,–
O=[N+]([O-])c1ccc2c(c1)Cc1ccccc1-2,inactive,inactive,inactive,inactive,inactive,inactive,inactive,inactive,inactive,inactive,inactive,inactive,inactive,inactive,inactive,inactive,inactive,inactive,inactive,inactive
Cc1[nH]cnc1-c1ccc(Cl)cc1,inactive,inactive,inactive,inactive,inactive,inactive,inactive,inactive,inactive,inactive,inactive,inactive,inactive,inactive,inactive,inactive,inactive,inactive,–,inactive
CC[C@H](c1ccc(O)cc1)[C@@H](CC)c1ccc(O)cc1,inactive,inactive,inactive,inactive,inactive,inactive,–,inactive,inactive,inactive,33.4 µM (active) and 14.5 µM (active),inactive,inactive,inactive,–,inactive,inactive,inactive,7.29 µM (active),inactive
